LANA-H2B inh – blockers of LANA interaction with H2A/H2B – biochemical, FP readout, HTS, primary screen. inhibition, % (no concentration beside the values). cell-free LANA-H2A/H2B peptide, fluorescence polarization. AID 2629, 2010. 320,000 tested, 0.6% active; in the data active = inhibition mostly above about 10%, no sharp cut-off; inactive = mostly below about 6.7%
HDAC3 inh – HDAC3 deacetylase inhibitors, primary screen, biochemical, fluorescence, cell-free homogeneous; Histone deacetylase 3 (Homo sapiens), O15379; recombinant HDAC3, fluorogenic peptide/trypsin coupled; inhibition, % at 8.3 µM; 320,000 tested, 0.15% active; AID 2718, 2010; in the data active = inhibition above about 26%, passing the limit was not always enough; inconclusive = no clear call, values can overlap the other calls
PKD1 kinase inh – inhibitors of human PKD1 kinase, biochemical, fluorescence polarization; Serine/threonine-protein kinase D1 (Homo sapiens), Q15139; PKD1 kinase fluorescence polarization assay; inhibition, % (no concentration beside the values); 200,000 tested, 0.056% active; AID 797, 2007
VLA-4 inh – inhibition in human VLA-4 binding assay, primary screen, VLA-4 allosteric modulator project, MLPCN library, flow cytometry, VLA-4 expressing cells. Integrin alpha-4 (Homo sapiens), P13612. inhibition, % (about 7 µM as worked out from the volumes in the protocol). 330,000 tested, 0.2% active. ligand binding flow cytometry
DSG3 Ab inh – inhibitors of pemphigus antibody binding to DSG3, primary screen, biochemical, bead-based, flow cytometry, scFv-GFP | Desmoglein-3 (Homo sapiens), P32926 | DSG3-coupled beads, scFv-anti-DSG3-GFP binding; stronger effect = lower value | binding (percent of control), % at 10 µM | 310,000 tested, 0.48% active | AID 588358, 2011;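 active = binding more than 3 SD below its plate's average and above zero; inconclusive = below that plate limit but binding exactly zero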;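 note: hits lower antibody fragment binding to DSG3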
Target sequence (P32926 whole entry, looked up, the tested form may be a part): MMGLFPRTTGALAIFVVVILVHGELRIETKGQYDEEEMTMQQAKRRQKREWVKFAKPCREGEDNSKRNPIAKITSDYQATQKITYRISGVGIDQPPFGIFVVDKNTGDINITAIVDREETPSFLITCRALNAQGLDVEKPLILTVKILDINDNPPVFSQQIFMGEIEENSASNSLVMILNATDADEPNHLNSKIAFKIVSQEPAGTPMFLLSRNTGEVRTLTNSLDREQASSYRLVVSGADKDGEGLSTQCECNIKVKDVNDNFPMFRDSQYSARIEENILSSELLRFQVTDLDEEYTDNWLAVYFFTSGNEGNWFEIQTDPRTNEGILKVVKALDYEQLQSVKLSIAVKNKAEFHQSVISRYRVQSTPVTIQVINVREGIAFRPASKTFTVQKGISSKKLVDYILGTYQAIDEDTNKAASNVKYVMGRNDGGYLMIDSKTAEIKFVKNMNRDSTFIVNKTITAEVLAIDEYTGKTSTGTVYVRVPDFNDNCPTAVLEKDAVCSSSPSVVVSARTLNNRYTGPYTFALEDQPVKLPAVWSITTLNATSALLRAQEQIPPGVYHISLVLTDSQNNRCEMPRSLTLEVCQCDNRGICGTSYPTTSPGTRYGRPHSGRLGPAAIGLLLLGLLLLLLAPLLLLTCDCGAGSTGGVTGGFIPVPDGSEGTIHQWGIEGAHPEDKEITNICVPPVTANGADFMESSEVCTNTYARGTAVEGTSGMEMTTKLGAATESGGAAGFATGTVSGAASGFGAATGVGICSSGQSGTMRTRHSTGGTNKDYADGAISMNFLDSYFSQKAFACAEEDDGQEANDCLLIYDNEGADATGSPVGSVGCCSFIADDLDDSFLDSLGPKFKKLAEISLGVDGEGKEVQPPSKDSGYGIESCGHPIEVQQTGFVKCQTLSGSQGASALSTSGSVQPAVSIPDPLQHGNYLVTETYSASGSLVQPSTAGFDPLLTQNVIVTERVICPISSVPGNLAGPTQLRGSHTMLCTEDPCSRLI
GRK2 inh – compounds blocking aptamer binding on GRK2 – biochemical, human GRK2, bead flow cytometry, HTS, primary screen | Beta-adrenergic receptor kinase 1 (Homo sapiens), P25098 | 330,000 tested, 0.59% active | FAM-aptamer displacement from GRK2 | inhibition of aptamer binding, % at 10 µM;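 active = inhibition of aptamer binding above 40%, roughly 3 SD of noise, on plates passing a quality check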;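 note: median bead fluorescence of bound FAM aptamer so fluorescent compounds give negative values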
GRK2 CP1 – GRK2 aptamer-displacing inhibitors, retest, confirmation, biochemical, cherry pick 1, bead flow cytometry | shares compounds with GRK2 inh | bead-bound GRK2, FAM-aptamer displacement | aptamer displacement, % at 10 µM | 2,000 tested, 4% active | AID 504451, 2011;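 active = aptamer displacement above 40%, near three times the noise of non-fluorescent compounds, on plates passing quality checks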;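 note: negative values mostly reflect intrinsic compound fluorescence rather than true enhancement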
Aptamer quench 1 – quenches fluorescent RNA aptamer, GRK2 hit artifact; Fluorescent RNA aptamer beads, quenching, flow cytometry; stronger effect = higher value; fluorescence change (kMESF span), kMESF (concentration not given with the values); AID 504521; 110 tested, under 10 active; shares compounds with GRK2 inh;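 active = compounds whose bead fluorescence drops by more than 37 kMESF across the dose range, marking them as dye quenchers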
Aptamer quench SP – aptamer fluorescence quenching in GRK2 counter-screen. shares compounds with GRK2 inh. Carboxyfluorescein RNA aptamer on beads, flow cytometry quenching; stronger effect = lower value. fluorescence response (% of DMSO), % at 10 µM. 2,000 tested, under 10 active;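 active = compounds that quench the bead-bound fluorescent RNA probe, cutting fluorescence to under half of the solvent control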;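 note: counterscreen run without GRK2 so only probe quenching by compound is measured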
GRK2 confirm 2 – GRK2 aptamer-displacing inhibitors, hit retest, confirmation, biochemical, cherry pick 2, bead flow cytometry; shares compounds with GRK2 inh; bead-bound GRK2, FAM-aptamer displacement; inhibition of aptamer binding, % at 10 µM; 360 tested, under 10 active;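 active = inhibition of aptamer binding above 40%, about triple the noise seen with nonglowing compounds, on plates passing quality control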;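 note: negative values mostly come from compounds that fluoresce themselves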
FAM quench SP – aptamer fluorescence quenching in GRK2 counter-screen | AID 588494 | 360 tested, under 10 active | fluorescence response vs DMSO, % at 10 µM | carboxyfluorescein RNA aptamer beads, flow cytometry quenching; stronger effect = lower value | shares compounds with GRK2 inh;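 active = response vs DMSO under 50%, meaning signal dropped by over half, treated as fluorescence quencher; inconclusive = no clear call, values can overlap the other calls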;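 note: labelled aptamer on streptavidin beads without GRK2 as a quench counter-screen; 100% = bead fluorescence of DMSO wells and lower means quenching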
* marks the source's active call; other numbers are inactive results; ? = inconclusive; . = no result given. Most compounds without a hit are left out; they make up all but 1.8% or so of the library. Cut-off read from the data, not from the text of the source, unless noted: active = inhibition above about 50%; inactive = the rest.

SMILES	LANA-H2B inh	HDAC3 inh	PKD1 kinase inh	VLA-4 inh	DSG3 Ab inh	GRK2 inh	GRK2 CP1	Aptamer quench SP	others
CC1=C(C(=O)OCC2CCCCC2)C(c2cccc(O)c2)NC(=O)N1 (stereo unspecified)	-1	1	.	-5	96	0	.	.
COc1cccc(CN2CCN(Cc3cccc(Br)c3)CC2)c1OC	2	1	.	-5	96	55*	1	98
O=C(Nc1ccc(F)c(Cl)c1)C1CC(=O)N(Cc2ccccc2)C1 (stereo unspecified)	0	1	.	11	106	4	.	.
COc1cc(SC)ccc1C(=O)NNC(=O)c1cc(C)oc1C	-5	6	.	-1	96	45*	-4	102
CC1CC(C)CN(S(=O)(=O)N2CCCC(C(=O)NCc3ccccc3Cl)C2)C1 (stereo unspecified)	-2	-1	.	-6	100	0	-5	92
O=C(Cc1cccs1)NCc1ccccc1Br	-3	2	.	10	100	3	.	.
O=C(O)C1Nc2c(Cl)cc(Cl)c(Cl)c2C2C=CCC12 (stereo unspecified)	0	-3	.	-3	96	59*	6	136
CC(=O)Oc1ccc2ccc(=O)oc2c1	1	-21	16	-21	104	80*	-2	99
O=C(NN1CCOCC1)c1cc(-c2ccccc2)nc2ccccc12	-2	-1	-3	-4	97	71*	1	98
COc1cccc(CC2(CO)CCCN(Cc3cn[nH]c3-c3ccccc3)C2)c1 (stereo unspecified)	5	-5	8	5	95	99*	-3	102
O=C(CS(=O)(=O)c1cccc(C(F)(F)F)c1)Nc1ccccc1Cl	0	2	4	6	97	1	.	.	GRK2 confirm 2=-5;FAM quench SP=107
COc1cccc(C(CNC(=O)C2CCN(C(=O)Nc3ccccc3)CC2)N(C)C)c1 (stereo unspecified)	.	.	.	-2	105	0	.	.
Cc1ccc(C2(c3ccccc3)NC(=O)N(CC(=O)NC3CCS(=O)(=O)C3)C2=O)cc1C (stereo unspecified)	7	2	.	3	100	2	.	.
CCC(C)NC(=O)NC(=O)CSc1nnc(-c2ccccc2F)n1C1CC1 (stereo unspecified)	2	2	.	1	.	49*	1	106
CCOC(=O)N1CCN(C(=O)c2cn(CC)c3ccc(S(=O)(=O)N4CC(C)CC(C)C4)cc3c2=O)CC1 (stereo unspecified)	-3	1	-3	10	97	0	.	.
CCOC(=O)C(C(=O)Cc1ccccc1)c1ccccc1 (stereo unspecified)	.	.	.	.	124	.	.	.
CC(Nc1cccc(C(=O)NC2CC2)c1)c1nnc(-c2ccccc2)o1 (stereo unspecified)	2	-3	.	5	95	4	0	97
CN(Cc1cccnc1)Cc1c(C(=O)N2CCc3ccccc3C2)nc2ccc(Cl)cn12	2	0	1	-1	110	93*	-1	100
Cc1ccc(C(=O)OCC(=O)NC(C)C)cc1S(=O)(=O)N1CCOCC1	-3	2	-7	3	104	4	.	.
O=C(O)C1C2C=CC(CC2)C1C(=O)O (stereo unspecified)	-5	6	0	6	.	60*	52*	100	Aptamer quench 1=-0.4
CC12CCC(=O)N1C(C(=O)Oc1cccc(F)c1)CS2 (stereo unspecified)	.	.	.	.	100	.	.	.
CCCCS(=O)(=O)N1CCN(S(=O)(=O)c2ccc(Cl)s2)CC1	-1	-3	.	-3	110	2	.	.
Cn1c(C(=O)N[C@@H](C(=O)O)c2ccccc2)cc2cc(F)ccc21	-1	-9	.	17	95	64*	2	99
CC(C)c1ccc(-n2nnnc2SCC(=O)NC2CC2)cc1	-1	-1	.	4	98	0	.	.
Cc1ccc(C(OCC(O)CN2CCCCC2CO)c2ccccc2)cc1 (stereo unspecified)	-3	-3	-2	2	111	0	.	.
SMILES	LANA-H2B inh	HDAC3 inh	PKD1 kinase inh	VLA-4 inh	DSG3 Ab inh	GRK2 inh	GRK2 CP1	Aptamer quench SP	others
CCc1nnc(NC(=O)c2cccc(S(=O)(=O)N3CCCCC3)c2)s1	0	-7	.	-10	102	95*	.	.	GRK2 confirm 2=-9;FAM quench SP=99
COc1ccc(S(=O)(=O)N2CCCCCC2)cc1N	0	-3	-1	7	41	0	.	.
Cc1cccc(C(=O)NNC(=O)c2c(O)c3ccccc3n(C)c2=O)c1	1	-3	.	9	102	0	.	.
CN(C)Cc1nc2ccccc2c(=O)n1Cc1nc(-c2cccc([N+](=O)[O-])c2)cs1	-3	3	-1	-2	101	0	.	.
C=CCn1cccc(C(=O)Nc2ccc(OC)c(OC)c2)c1=O	3	2	-2	-73	105	48*	0	97
CCN(CC)S(=O)(=O)c1ccc(N2CCOCC2)c(NC(=O)COc2ccccc2C#N)c1	2	-1	-1	4	103	3	.	.
Cc1cc(C(=O)N(C)C2CCCCC2)no1	0	2	.	12	100	0	.	.
Cc1cc(NS(=O)(=O)c2ccc(NC(=O)c3c(F)c(F)c(F)c(F)c3F)cc2)nc(C)n1	-1	-3	.	-1	101	56*	.	.	GRK2 confirm 2=10;FAM quench SP=104
CC1CCc2c(sc(NC(=O)c3ccc(-c4ccccc4[N+](=O)[O-])o3)c2C#N)C1 (stereo unspecified)	-9	1	5	-34	99	73*	3	94
CC(=O)c1cccc(NC(=O)c2c(C)nn(-c3ccccc3)c2Cl)c1	-3	-13	-1	7	93	0	2	84
O=C(CN1C(=O)COc2ccc(S(=O)(=O)N3CCOCC3)cc21)Nc1cccc(Cl)c1	5	-4	.	2	86	66*	-5	101

High-throughput results deposited in PubChem BioAssay by several laboratories.
